Test results taken from the supplement of paper PMC6992640.

What follows are compounds tested on UCD52 (cells of a triple-negative basal-like breast cancer xenograft) (assay: cell viability of combination (% of vehicle); higher = less cytotoxic). Conditions: 1 µM; 72 h; partner dose: 10 nM.
Description: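 PDX cells were treated for 72 h with each drug at 1 µM plus afatinib (10 nM; 1 µM for WHIM30). Luciferase viability is expressed as percent of vehicle.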

Q: How did the “cell viability of combination” value turn out when `CCOC(=O)c1c(CSc2ccccc2)n(C)c2cc(Br)c(O)c(CN(C)C)c12.Cl` [Arbidol HCl] + CN(C)C/C=C/C(=O)Nc1cc2c(Nc3ccc(F)c(Cl)c3)ncnc2cc1O[C@H]1CCOC1 [Afatinib] was run?
A: The value was 53.

Q: With `Cn1cnc2c(F)c(Nc3ccc(Br)cc3F)c(C(=O)NOCCO)cc21` + CN(C)C/C=C/C(=O)Nc1cc2c(Nc3ccc(F)c(Cl)c3)ncnc2cc1O[C@H]1CCOC1 [Afatinib] as the compound, how does the “cell viability of combination” value read?
A: The value was 54.

Q: How did the “cell viability of combination” value turn out when `C=C1C(=CC=C2CCCC3(C)C2CCC3C(C)C=CC(C)C(C)C)CC(O)CC1O` (stereo unspecified) [Doxercalciferol] + CN(C)C/C=C/C(=O)Nc1cc2c(Nc3ccc(F)c(Cl)c3)ncnc2cc1O[C@H]1CCOC1 [Afatinib] was run?
A: The value was 47.6.

Q: For `CCOc1nc2cccc(C(=O)OC(C)OC(=O)OC3CCCCC3)c2n1Cc1ccc(-c2ccccc2-c2nn[nH]n2)cc1` (stereo unspecified) [Candesartan Cilexetil] + CN(C)C/C=C/C(=O)Nc1cc2c(Nc3ccc(F)c(Cl)c3)ncnc2cc1O[C@H]1CCOC1 [Afatinib], which “cell viability of combination” value is on record?
A: The value was 74.5.

Q: For `CN1CCC(COc2cnc(-c3cccc(Cn4nc(-c5cccc(C#N)c5)ccc4=O)c3)nc2)CC1` + CN(C)C/C=C/C(=O)Nc1cc2c(Nc3ccc(F)c(Cl)c3)ncnc2cc1O[C@H]1CCOC1 [Afatinib], which “cell viability of combination” value is on record?
A: The value was 60.5.

Q: For `CC(C)CC(NC(=O)C(NC(=O)c1cccc(-c2ccccc2)n1)C(C)O)B(O)O` (stereo unspecified) + CN(C)C/C=C/C(=O)Nc1cc2c(Nc3ccc(F)c(Cl)c3)ncnc2cc1O[C@H]1CCOC1 [Afatinib], which “cell viability of combination” value is on record?
A: Its value is 18.9.
